# From PubChem BioAssay (EPA / NIEHS)
# Values joined by “and” are separate entries in the source; they are usually repeats but may differ in a detail not shown here. Equal values may be shown once. Results filed as inconclusive are left out. Active and inactive are the calls of the source. The calls were made as follows, unless noted: active = hit-call score of the fitted dose curve at least 0.9, where 1 is the maximum; inactive = score below 0.9.
# Key:
# [1] = ACEA_ER_80hr: ACEA Biosciences xCELLigence Real-Time Cell Analysis on Estrogen Receptor Agonism for Proliferation (AID 2282667; active = hit-call score of the fitted dose curve at least 0.9, where 1 is the maximum); conditions: T47D proliferation, impedance (xCELLigence), 80 h
# Method in brief: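 Impedance readout (RT-CES) of T47D proliferation at 80 h post-dose; gain of signal vs DMSO baseline. Compounds: 8 conc, 1:4 serial, top 100 uM final, ≤0.5% DMSO; biological duplicate.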
# [2] = APR_HepG2_CellCycleArrest_24hr: Apredica 24-hour HepG2 Assay for Cell Cycle Arrest (AID 2282905); conditions: imaging, actives raise or lower the signal;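 also: cell cycle arrest scored as ratio of 2N to 4N nuclear DNA content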
# Method in brief: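 Cell cycle arrest is scored from nuclear DNA content measured by high-content imaging of Hoechst 33342-stained HepG2 cells following 24-hour treatment at ten concentrations up to 200 uM, with DMSO as baseline.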
# [3] = APR_HepG2_CellCycleArrest_1hr: Apredica 1-hour HepG2 Assay for Cell Cycle Arrest (AID 2282666); conditions: high-content imaging, actives raise or lower the signal
# Method in brief: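 HepG2 cells exposed for 1 h to 0.39–200 uM compound (0.5% DMSO). Fixed, Hoechst-stained nuclei imaged by ArrayScan; DNA content quantified by Cell Cycle analysis; bidirectional fit against DMSO.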
# [4] = APR_HepG2_CellLoss_1hr: Apredica 1-hour HepG2 Assay for Cell Loss (AID 2282668); conditions: high-content imaging;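 also: curves fitted both ways against DMSO so gain or loss of cells counts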
# Method in brief: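 HepG2 cells were treated for 1 h with compound at 0.39–200 uM, in duplicate, in 0.5% DMSO. After formaldehyde fixation, Hoechst 33342-stained nuclei were imaged on an ArrayScan to count cells. Data were fitted bidirectionally versus DMSO.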
# [5] = APR_HepG2_MicrotubuleCSK_1hr: Apredica 1-hour HepG2 Assay for Microtubule CSK Stabilty (AID 2282669); conditions: HepG2 microtubule cytoskeleton imaging, actives raise or lower the signal
# Method in brief: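 HepG2 cells exposed 1 h to 0.39–200 uM compound (0.5% DMSO, duplicates), then formaldehyde-fixed, permeabilized and immunostained for alpha-tubulin with Hoechst nuclei. Imaged by ArrayScan high-content analysis; bidirectional fit versus DMSO.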
# [6] = APR_HepG2_NuclearSize_1hr: Apredica 1-hour HepG2 Assay for Nuclear Size (AID 2282670); conditions: high-content imaging, actives raise or lower the signal
# Method: (§1) APR_HepG2_1hr is a cell-based, multiplexed-readout assay that uses HepG2, a human liver cell line, with measurements taken at 1 hour after chemical dosing in a 384-well plate.APR_HepG2_NuclearSize_1hr is one of 10 assay component(s) measured or calculated from the APR_HepG2_1hr assay. It is designed to make measurements of cell phenotype, a form of morphology reporter, as detected with fluorescence intensity signals by HCS Fluorescent Imaging technology.Data from the assay component APR_HepG2_NuclearSize_1hr was analyzed into 1 assay endpoint. This assay endpoint, APR_HepG2_NuclearSize_1hr, was analyzed with bidirectional fitting relative to DMSO as the negative control and baseline of activity. Using a type of morphology reporter, measures of all nuclear dna for gain or loss-of-signal activity can be used to understand the signaling at the nuclear-level. Furthermore, this assay endpoint can be referred to as a primary readout, because this assay has produced multiple assay endpoints where this one serves a signaling function. To generalize the intended target to other relatable targets, this assay endpoint is annotated to the cell morphology intended target family, where the subfamily is organelle conformation.
# (§2) Cells were treated with dimethyl sulfoxide (DMSO) as a solvent control at a final concentration of 0.5% v/v or with compounds in DMSO with a resulting final DMSO concentration of 0.5% v/v. Compound treatment was done at concentrations of 0.39, 0.78, 1.56, 3.12, 6.24, 12.5, 25, 50, 100, and 200 uM in duplicate on each plate. Cells were treated with compounds for 1, 24, or 72 hr. Carbonyl […] m-chloro-phenylhydrazone (CCCP) and taxol were used as positive controls for mitochondrial function and cytoskeletal stability, respectively; DMSO served as the negative control for this experiment. Cells were fixed by the direct addition of 50 uL formaldehyde in Hank's Balanced Salt Solution (HBSS) to a final concentration of 3.7%. After incubation in the fixation medium for 30 min at room temperature (293-298 K), cells were rinsed twice with HBSS and treated with cell permeabilization buffer (16 uL of 0.5% Triton X-100) for 10 min at room temperature (293-298 K) before labeling. For mitochondrial membrane potential and mitochondrial measurements, pre-fixed cells were incubated with 50 uL of MitoTracker Red CMXRos (Invitrogen) at a concentration of 250 nM for 30 min before fixation. In the remaining cases, post-fixed cells were labeled by incubation with a multiplexed mixture of primary antibodies in HBSS for 60 min at room temperature (293-298 K) to detect immunoreactivity of c-Jun (1:500), phospho-histone H3 (1:100), phospho-histone H2A.x (1:200), p53 (1:400), alpha-tubulin (1:200) and Hoechst 33342 (2 ug/mL). Cells were labeled for multiplexed imaging on two separate plates: a) Hoechst 33342, MitoTracker Red, phospho-histone H3, and alpha-tubulin, and b) Hoechst 33342, phospho-histone H2A.x, and c-Jun. A final rinse with HBSS (50 uL) was performed before analysis. The primary and secondary antibodies for the proteins were phospho-histone H3 (rabbit anti-phospho-histone H3 and FITC-donkey anti-rabbit IgG), phospho-histone H2A.x (mouse anti-phospho-histone H2A.x and FITC-donkey anti-mouse IgG), c-Jun (rabbit anti-phospho-c-Jun and Cy3-donkey anti-rabbit IgG), p53 (sheep anti-p53 and Cy5-donkey anti-sheep IgG), alpha-tubulin (mouse anti-alpha-tubulin and Cy5-donkey anti-mouse IgG). […]
# [7] = APR_HepG2_MitoticArrest_1hr: Apredica 1-hour HepG2 Assay for Mitotic Arrest (AID 2282672); conditions: high-content imaging, actives raise or lower the signal
# Method: APR_HepG2_1hr is a cell-based, multiplexed-readout assay that uses HepG2, a human liver cell line, with measurements taken at 1 hour after chemical dosing in a 384-well plate.APR_HepG2_MitoticArrest_1hr is one of 10 assay component(s) measured or calculated from the APR_HepG2_1hr assay. It is designed to make measurements of cell phenotype, a form of morphology reporter, as detected with fluorescence intensity signals by HCS Fluorescent Imaging technology.Data from the assay component APR_HepG2_MitoticArrest_1hr was analyzed into 1 assay endpoint. This assay endpoint, APR_HepG2_MitoticArrest_1hr, was analyzed with bidirectional fitting relative to DMSO as the negative control and baseline of activity. Using a type of morphology reporter, measures of protein for gain or loss-of-signal activity can be used to understand the signaling at the pathway-level as they relate to the gene . Furthermore, this assay endpoint can be referred to as a primary readout, because this assay has produced multiple assay endpoints where this one serves a signaling function. To generalize the intended target to other relatable targets, this assay endpoint is annotated to the cell cycle intended target family, where the subfamily is arrest.
# as §2
# [8] = APR_HepG2_P-H2AX_1hr: Apredica 1-hour HepG2 Assay for H2AX Phosphorylation (AID 2282673); conditions: high-content imaging, actives raise or lower the signal
# Method in brief: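 HepG2 dosed 1 hr at 0.39-200 uM (0.5% DMSO final), duplicate. Fixed in 3.7% formaldehyde, Triton permeabilized, immunostained for phospho-histone H2A.x (1:200) with Hoechst 33342; ArrayScan 20x imaging, bidirectional fit vs DMSO.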
# [9] = APR_HepG2_MitoMass_1hr: Apredica 1-hour HepG2 Assay for Mitochondrial Mass (AID 2282674); conditions: high-content imaging, actives raise or lower the signal
# Method: as §1, with “plate.APR_HepG2_MitoMass_1hr” for “plate.APR_HepG2_NuclearSize_1hr”, “APR_HepG2_MitoMass_1hr” for “APR_HepG2_NuclearSize_1hr”, “APR_HepG2_MitoMass_1hr,” for “APR_HepG2_NuclearSize_1hr,”, “reporter,” for “reporter, measures of all nuclear dna for”, “understand changes in” for “understand”, “signaling.” for “signaling at the nuclear-level.”
# as §2
# [10] = APR_HepG2_MitoMembPot_1hr: Apredica 1-hour HepG2 Assay for Mitochondrial Membrane Potential (AID 2282675); conditions: imaging, actives raise or lower the signal
# Method: APR_HepG2_1hr is a cell-based, multiplexed-readout assay that uses HepG2, a human liver cell line, with measurements taken at 1 hour after chemical dosing in a 384-well plate.APR_HepG2_MitoMembPot_1hr is one of 10 assay component(s) measured or calculated from the APR_HepG2_1hr assay. It is designed to make measurements of dye binding, a form of membrane potential reporter, as detected with fluorescence intensity signals by HCS Fluorescent Imaging technology.Data from the assay component APR_HepG2_MitoMembPot_1hr was analyzed into 1 assay endpoint. This assay endpoint, APR_HepG2_MitoMembPot_1hr, was analyzed with bidirectional fitting relative to DMSO as the negative control and baseline of activity. Using a type of membrane potential reporter, gain or loss-of-signal activity can be used to understand changes in the signaling. Furthermore, this assay endpoint can be referred to as a primary readout, because this assay has produced multiple assay endpoints where this one serves a signaling function. To generalize the intended target to other relatable targets, this assay endpoint is annotated to the cell morphology intended target family, where the subfamily is organelle conformation.
# as §2
smiles,measurement,setting,value
O=C(NC(=O)c1c(F)cccc1F)Nc1cc(Cl)c(OC(F)(F)C(F)F)c(Cl)c1,outcome,[1],inactive
same,outcome,[2],inactive
Cc1ccccc1CO[C@@H]1C[C@@]2(C(C)C)CC[C@]1(C)O2,outcome,[3],inactive
same,outcome,[4],inactive
same,outcome,[5],inactive
same,outcome,[6],inactive
same,outcome,[7],inactive
same,outcome,[8],inactive
same,outcome,[9],inactive
same,outcome,[10],inactive
same,AC50,[2],79.8 µM (active)
Sc1ccccc1,outcome,[1],inactive
CCCN(CCC)N=O,outcome,[1],inactive
same,outcome,[2],inactive
CCCCCCOC(=O)c1ccccc1C(=O)OCCCCCC,outcome,[1],inactive
same,outcome,[2],inactive
ClC1=C(Cl)[C@]2(Cl)[C@@H]3[C@H]4C[C@H]([C@@H]5O[C@H]45)[C@@H]3[C@@]1(Cl)C2(Cl)Cl,AC50,[1],50 µM (active)
same,outcome,[2],inactive
CCCCCCCCCC[N+](C)(C)CCCCCCCCCC,outcome,[1],inactive
same,AC50,[2],43 µM (active)
NS(=O)(=O)C(F)(F)C(F)(F)C(F)(F)C(F)(F)C(F)(F)C(F)(F)C(F)(F)C(F)(F)F,outcome,[1],inactive
same,AC50,[2],62.5 µM (active)
CO/C=C(/C(=O)OC)c1ccccc1COc1cccc(C(F)(F)F)n1,AC50,[1],20.2 µM (active)
same,outcome,[2],inactive
Oc1c(Cl)c(Cl)c(Cl)c(Cl)c1Cl,outcome,[1],inactive
same,AC50,[2],86.7 µM (active)
C[C@]12CCC(=O)C=C1CC[C@@H]1[C@@H]2CC[C@]2(C)C(=O)CC[C@@H]12,AC50,[1],50 µM (active) and 9.92 µM (active)
same,outcome,[2],inactive
C[C@]12CCC(=O)C=C1CC[C@@H]1[C@@H]2CC[C@@]2(C)[C@H]1CC[C@]2(C)O,AC50,[1],45.5 nM (active) and 64.3 nM (active) and 5.3 µM (active)
same,outcome,[2],inactive
Nn1cnnc1,AC50,[1],60.3 µM (active)
same,outcome,[2],inactive
CC(C)C(=O)OCC(C)(C)C(OC(=O)C(C)C)C(C)C (stereo unspecified),outcome,[1],inactive
same,outcome,[2],inactive
CCC(=O)O[C@H]1CC[C@H]2[C@@H]3CCC4=CC(=O)CC[C@]4(C)[C@H]3CC[C@]12C,AC50,[1],176 nM (active) and 243 nM (active) and 917 nM (active)
same,outcome,[2],inactive
CCC(C)(CC)c1cc(NC(=O)c2c(OC)cccc2OC)on1,outcome,[3],inactive
same,outcome,[4],inactive
same,outcome,[5],inactive
same,outcome,[6],inactive
same,outcome,[7],inactive
same,outcome,[8],inactive
same,outcome,[9],inactive
same,outcome,[10],inactive
same,outcome,[2],inactive
OCC(O)CO,outcome,[1],inactive
Cc1ccc(O)c(C)c1,outcome,[1],inactive
same,outcome,[2],inactive
CN(C)CCO,outcome,[1],inactive
same,outcome,[2],inactive
C=CC(N)=O,outcome,[1],inactive
same,outcome,[2],inactive
CCC(C)c1cc([N+](=O)[O-])cc([N+](=O)[O-])c1O (stereo unspecified),outcome,[1],inactive
same,AC50,[2],49.6 µM (active)
Oc1ccc(C(c2ccc(O)cc2)(C(F)(F)F)C(F)(F)F)cc1,AC50,[1],102 nM (active) and 189 nM (active) and 262 nM (active)
same,outcome,[2],inactive
